These compounds were tested on HUNK. Conditions: Compound Concentration (nM):1000.
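Also: KINOMEscan scanMAX binding as percent activity remaining versus control; lower means stronger binding.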

Compound | Percent Control [%]
NS(=O)(=O)c1ccc(N/N=C2\C(=O)Nc3ccc(C(=O)NCc4ccncc4)cc32)cc1 [GW300657X] | 86
C/C(Nc1ccc(S(N)(=O)=O)cc1)=C1/C(=O)Nc2ccccc21 [GW335962X] | 100
C[C@@H](Oc1cc(-n2cnc3ccc(OC4CCN(C)CC4)cc32)sc1C(N)=O)c1ccccc1Cl [GSK579289A] | 73
COc1ccc2[nH]c3c4[nH]c5ccc(OC)cc5c4c4c(c3c2c1)C(=O)NC4=O [GW296115X] | 91
CN1CCN(C(=O)c2ccc(NC(=O)Nc3ccc(N(C)c4ccnc(Nc5ccc(CS(C)(=O)=O)cc5)n4)cc3)cc2)CC1.Cl [GW830263A] | 35
CCc1ccc(Oc2nccc(-c3c(-c4ccc(F)cc4)ncn3C3CCNCC3)n2)cc1 [SB-242719] | 86
NS(=O)(=O)c1ccc(N/N=C2\C(=O)Nc3ccc(Cl)cc32)cc1 [GW280670X] | 100
